An excerpt weighted towards active compounds, which were near 7.5% of everything screened.
NPC1 prom act: qHTS Assay for NPC1 Promoter Activators; 2.4% of 320,000 active; Potency, µM (series often up to 9.22 µM), without a hit: at the top dose activation, actives largely listed as activators; Huh7 NPC1 promoter luciferase reporter, 24 h; AID 485313, 2010; also: % of control where 0% means no effect; nearly all actives have a fitted effect of over 60% in size
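Huh7 cells stably carrying NPC1 promoter–luciferase, plated in Opti-MEM with 10% FBS for 2 h, were exposed to compound in DMSO for 24 h at 37 °C; luciferase reagent was added for 10 min and luminescence read.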
ELG1 genotox: qHTS screen for small molecules that induce genotoxicity in human embryonic kidney (HEK293T) cells expressing luciferase-tagged ELG1 | AID 504466, 2011 | Potency, µM (top dose mostly 46 µM), without a hit: at the top dose activity change, positive = activation, actives largely listed as activators | HEK293T ELG1-luciferase reporter, luminescence, 16 h | 1.3% of 330,000 active; also: % of control where 0% means no effect; nearly all actives have a fitted effect of over 60% in size
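DMSO vehicle served as control against compound-treated ELG1-luciferase HEK293T cells; exposure lasted 16 hr at 37 °C and 5% CO2, followed by ONE-Glo luminescence detection after 30 min.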
SMN2 splice enh: qHTS Assay for Enhancers of SMN2 Splice Variant Expression | HEK293 SMN2-luciferase splicing reporter, luminescence, 30-36 h | Potency, µM (top dose mostly 46.1 µM), for the others: at the top dose activity change, positive = activation, hits mostly activators | 2.8% of 210,000 active | AID 1458, 2008; also: % of control where 0% means no effect; nearly all actives have a fitted effect of over 55% in size
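HEK293 cells carry an SMN2 minigene-luciferase reporter in which exon 7 inclusion puts luciferase in frame. Cells were seeded at 2000 cells/well, attached for 10-12 hours, then exposed to compounds for 30-36 hours at 37C before ONE-Glo luminescence.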
Rab9 prom act: qHTS Assay for Rab9 Promoter Activators; Huh7 Rab9 promoter-luciferase reporter, luminescence, 24 h; Potency, µM (highest dose often 9.22 µM), inactives show top-dose activation, negative = inhibition, most hits filed as activators; 2.8% of 320,000 active; AID 485297, 2010; also: % of control where 0% means no effect; nearly all actives have a fitted effect of over 60% in size
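Quantitative HTS format; Huh7 Rab9-luciferase reporter cells (1500/well) receive compound 2 h post-plating, incubate 24 h at 37 °C, then get luciferase reagent for 10 min before luminescence reading.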
FLuc modulator: qHTS profiling assay for firefly luciferase inhibitor/activator using purifed enzyme and Km concentrations of substrates (counterscreen for miR-21 project) | Luciferin 4-monooxygenase (Photinus pyralis), P08659 | purified FLuc, Km substrates, luminescence inhibition | Potency, µM (doses to about 57.5 µM), inactives show top-dose activity change, negative = inhibition, hits mostly inhibitors | 6.9% of 360,000 active | AID 588342, 2011;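 also: plate controls were vehicle for no effect and reference inhibitor for full effect; nearly all actives have a fitted effect of over 55% in size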
Target sequence (P08659 whole entry, looked up): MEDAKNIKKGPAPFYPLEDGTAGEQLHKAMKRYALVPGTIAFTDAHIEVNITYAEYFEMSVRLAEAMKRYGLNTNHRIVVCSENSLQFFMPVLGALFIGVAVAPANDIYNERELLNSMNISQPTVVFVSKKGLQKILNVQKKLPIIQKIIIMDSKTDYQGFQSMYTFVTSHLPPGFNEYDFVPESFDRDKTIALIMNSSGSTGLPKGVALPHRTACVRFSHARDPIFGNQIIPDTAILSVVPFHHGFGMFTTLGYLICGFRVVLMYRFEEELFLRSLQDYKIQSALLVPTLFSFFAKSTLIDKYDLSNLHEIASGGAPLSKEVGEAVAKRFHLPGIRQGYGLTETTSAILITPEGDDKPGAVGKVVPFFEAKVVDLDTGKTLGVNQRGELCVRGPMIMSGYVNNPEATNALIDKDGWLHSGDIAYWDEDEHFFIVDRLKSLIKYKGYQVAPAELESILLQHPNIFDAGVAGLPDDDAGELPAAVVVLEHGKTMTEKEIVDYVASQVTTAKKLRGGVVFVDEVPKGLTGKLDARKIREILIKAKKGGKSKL
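Purified P. pyralis luciferase (10nM final) with 10uM D-luciferin and 10uM ATP (Km levels) in 50mM Tris acetate pH 7.5, 10mM Mg acetate, 0.01% Tween-20, 0.05% BSA; qHTS 6-point titration, ~60 µM downward; luminescence read.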
Active calls of the source: *; ? = inconclusive; . = not tested or not shown; ! = not confirmed by another sample; [ ] = another dose, or the depositor's remark. Calls follow the shape of the dose curve; as a rule, active = well fitted curve in the direction sought with a large enough effect; inconclusive = small, poorly fitted or top-dose-only effect, or another doubt; inactive = no such curve, though single readings can be large; an effect the other way counts as inactive or inconclusive. Potency is read from the fitted curve at half-maximal effect.

SMILES | NPC1 prom act | ELG1 genotox | SMN2 splice enh | Rab9 prom act | FLuc modulator
CCOc1cccc(C(=O)Nc2ccc(N3CCCC3)cc2)c1 | ? | 18% | . | ? | 6µM*
CNC(=O)Cn1nc(C)c2ccccc2c1=O | 2% | 0% | 17% | 4.5µM* | -1%
Nc1cc(Cl)ccc1Oc1ccccc1 | -2% | 3% | -1% | -1% | -17%
N#Cc1ccc(OCC(=O)Nc2nc(-c3ccncc3)cs2)cc1 | -1% | 2% | . | -7% | 0%
COc1ccccc1NC(=O)c1cc2ccc(O)cc2o/c1=N\O | 1% | 3% | 10% | -2% | 5.4µM*
COc1ccc(Br)cc1C1Nc2cccc3cccc(c23)N1 | ? | ? | . | 23% | -20%
O=C(c1cccc(COc2cccc3ccccc23)c1)N1CCCC1 | ? | 15% | 22µM* | 2.5µM* | 17µM*
COc1cccc(C(=O)Nc2cccc(-c3nnc(-c4ccco4)o3)c2)c1 | 0% | -32% | -25% | 10% | 19µM*
COc1ccc(Nc2ccc(Nc3ccc(OC)cc3)nn2)cc1 | -1% | 0% | . | ? | 0%
O=C(Oc1cccc(/C=N/Nc2nc(Nc3ccccc3)nc(N3CCOCC3)n2)c1)c1ccco1 | 7% | 0% | 19% | 0% | 7.6µM*
Cc1cc(C)nc(NNS(=O)(=O)c2ccc(Cl)cc2)n1 | . | -1% | . | . | .
O=C(Nc1cccc(Cl)c1)N1CCSc2ccccc21 | . | . | . | . | 4%
Cc1cccc(NC(=O)CCCc2ccccc2)c1 | ? | ? | . | ? | 17µM*
COc1ccc(NC(=O)CN(C)C(=O)/C=C/c2ccc(OCc3ccccc3)cc2)cc1 | -3% | 17% | . | -1% | -3%
CCOc1ccc(N2C(=O)c3cccnc3C2Nc2ccc(Cl)cc2)cc1 (stereo not given) | 0% | 0% | -14% | 3% | 2%
COCCCn1c(=O)c2sccc2n(Cc2cccc(F)c2)c1=O | -3% | -6% | . | 3% | 0%
COc1ccc(CNC(=O)c2cccc3c2C(=O)N(CC2CCCO2)C3)cc1 (stereo not given) | 1% | -3% | . | 1% | -1%
O=C(Nc1cccc(F)c1)Nc1ccc(Cl)cn1 | ? | 17% | . | ? | ?
Cc1cccc(C(=O)NC(C(=O)Nc2nc(-c3ccccn3)cs2)C(C)C)c1 (stereo not given) | -12% | 13% | -54% | -10% | -5%
CCS(=O)(=O)N1Cc2ccccc2CC1C(=O)Nc1nnc(SCc2c(Cl)cccc2Cl)s1 (stereo not given) | -3% | -1% | 17%[1.84 µM] | -2% | -1%
CC(=O)c1sc(-c2ccccc2)nc1C | 1% | 12% | -2% | 5% | -19%
O=C(c1ccc(-c2ccccc2)cc1)c1ccccc1C(=O)N1CCOCC1 | -2% | -4% | . | -1% | ?
Cn1c(=O)c(C(=O)Nc2ncccc2O)c(O)c2ccccc21 | 3.2µM* | ? | 24% | ? | ?
O=C(NCc1ccccc1)Nc1cccn(Cc2ccc(F)cc2)c1=O | 0% | 0% | -48% | -3% | ?
CCOC(=O)c1c(C)[nH]c(C(=O)COC(=O)CNC(=O)c2ccccc2Cl)c1C | 25% | ? | . | ? | 11µM*
SMILES | NPC1 prom act | ELG1 genotox | SMN2 splice enh | Rab9 prom act | FLuc modulator
O=C(Cc1csc2nc(-c3ccc(F)cc3)cn12)NCc1ccccc1 | . | . | . | . | 4%
CCC1=[N+](CC(=O)c2ccc(C)cc2)CCn2cccc21 | 27% | ? | ? | 4µM* | 5%
COc1ccc(C(=O)/C=C/Nc2ccc(S(=O)(=O)Nc3onc(C)c3C)cc2)cc1 | 8% | 15% | 19% | -1% | 7.6µM*
NC(=O)COC(=O)c1cc(=O)[nH]c2ccccc12 | -3% | 0% | . | 0% | 1%
CN(C)c1ccc(/C=N/N=C2/NC(=O)/C(=C/c3ccc([N+](=O)[O-])cc3)S2)cc1 | ? | 5% | 28% | ? | 0.11µM*
O=C(Nc1ccccc1)C(=O)Nc1cccnc1 | 0.5µM* | ? | . | 0.4µM* | 3µM*
CCOC(=O)c1sc(NC(=O)c2ccccc2OC)nc1C | 1% | 1.8µM* | 2.5µM* | 28% | 0.43µM*
COc1ccc(NC(=O)c2cc(-c3ccccc3Cl)no2)cc1 | 1% | 8% | -9% | -3% | 9.5µM*
COc1ccc(/C=C2\CCOC2=O)cc1 | 10% | 1% | -15% | 13% | -18%
Cc1ccc(-c2nn(-c3ccccc3)cc2C=O)o1 | 9% | ? | 10µM* | ? | 3µM*
O=C(CCN1C(=O)CSc2ccccc21)Nc1cccc(C(F)(F)F)c1 | -5% | 0% | . | -3% | 2%
COc1cc(-c2cc(C(=O)N3CCCCCC3)c3ccccc3n2)cc(OC)c1OC | -4% | 1% | . | -34% | -10%
CC1CCCCC1NC(=O)COc1ccc(-n2cnnn2)cc1 (stereo not given) | -1% | 0% | -2% | -21% | -3%
COc1ccc(S(=O)(=O)Nc2ccccc2C(=O)N2CCOCC2)cc1F | 9% | 0% | . | 4% | -1%
Cc1ccc(OCC(=O)Nc2nnc(S(=O)(=O)N3CCCCCC3)s2)cc1 | -1% | -3% | . | -8% | 9.5µM*!
CC(C)c1c(C(=O)N/N=C/c2cccs2)nnn1-c1nonc1N | 8% | 0% | . | 3% | 17µM*
Cc1ccc(-c2nc(-c3cccs3)c(-c3cccs3)[nH]2)cc1 | . | . | -15% | . | -1%
CCN(c1ccc(NC(=O)CN2C(=O)NC3(CCOc4ccccc43)C2=O)cc1)C(C)C (stereo not given) | -3% | 1% | -9% | -2% | 17µM*
Cc1noc(C)c1C(=O)Nc1nc2ccc(S(C)(=O)=O)cc2s1 | ? | ? | . | ? | 1.1µM*
Nc1sc(-c2ccccc2)cc1C(=O)N/N=C/c1ccc(Cl)cc1 | 0% | 1% | . | -1% | 6µM*
O=C(Nc1ccc2c(c1)CCCN2C(=O)c1cccs1)c1ccccc1C(F)(F)F | . | . | . | . | -3%
Cc1cc(=O)[nH]c2ccc(S(=O)(=O)Nc3ccc(O)cc3)cc12 | 0% | 15% | . | 0% | -2%
CCc1ccc(NC(=O)c2noc3c2CCc2ccccc2-3)cc1 | 23% | ? | 22% | ? | 11µM*
COc1cc2nc(Nc3cccc(F)c3)nc(N)c2cc1OC | 0% | -6% | 3% | 0% | ?
COc1ccc(OC)c(NC(=O)Nc2cccc(OCc3cc(=O)n4cc(C)ccc4n3)c2)c1 | . | . | . | . | 1.2µM*
COC(=O)c1ccc(OCC(=O)c2cccc(OC)c2)cc1 | ? | ? | 5.6µM* | ? | 24µM*
